The values below come from the supplement of paper PMC10037445.

Experiment [1] has as its system RAW-Dual. In words: NF-kB SEAP reporter activity, fold change vs agonist alone; cytotoxicity flag (confluency mask): cytotoxic (confluency <70% of control); higher = enhanced NF-kB activity. Summed up:
(§1)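 Reporter activity is given as fold change relative to agonist-alone wells. To measure it, 50 nL of library stock was pin-tooled onto RAW-Dual macrophages (50,000 cells/well, DMEM, 384-well plates), a PRR agonist followed 1 h later, and cells stayed at 37 °C, 5% CO2. Twenty hours on, supernatant was assayed for IRF (QuantiLuc luminescence) and NF-κB (QuantiBlue, 620 nm absorbance), and wells under 70% of agonist-control IncuCyte confluency in both mask sets were marked cytotoxic.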

The test system of experiment [2] is RAW-Dual. The experiment is described as follows: NF-kB SEAP reporter activity, fold change vs agonist alone; higher = enhanced NF-kB activity. Put shortly: as §1
For experiment [3], the system named is RAW-Dual. In words: NF-kB SEAP reporter activity, fold change vs agonist alone; cytotoxicity flag (confluency mask): not cytotoxic; higher = enhanced NF-kB activity. Put shortly: as §1
Where [4] appears, read: agonist: ODN 1826 (TLR9) 0.5 ug/mL.
Where [5] appears, read: agonist: Pam2CSK4 (TLR2/6) 0.1 ug/mL.
[6] abbreviates: agonist: Pam3CSK4 (TLR2/1) 0.1 ug/mL.
Setting [7] is: library stock concentration (final ~1000-fold dilution): 10 mM, cytotoxicity flag (confluency mask): cytotoxic (confluency <70% of control), agonist: Imiquimod (TLR7) […].
The mark [8] stands for this setting: library stock concentration (final ~1000-fold dilution): 10 mM, cytotoxicity flag (confluency mask): cytotoxic (confluency <70% of control), agonist: MPLA (TLR4) […].
[9] abbreviates: library stock concentration (final ~1000-fold dilution): 10 mM, cytotoxicity flag (confluency mask): not cytotoxic, agonist: Imiquimod (TLR7) […].
Setting [10] is: library stock concentration (final ~1000-fold dilution): 10 mM, cytotoxicity flag (confluency mask): not cytotoxic, agonist: MPLA (TLR4) […].

Molecules are shown by their SMILES. ± gives the standard deviation of the averaged measurements. The full ranking holds about 2,900 compounds; the median of “NF-kB SEAP reporter activity, fold change vs agonist alone” is about 0.99, and the highest 2% start at about 2.6. What follows is part of a selection rich in the highest values, with near analogues and random picks from the rest.

Take `O=C(Nc1ccc2[nH]nc(-c3ccc4[nH]ccc4c3)c2c1)c1c(Cl)cccc1Cl` (library stock concentration (final ~1000-fold dilution): 10 mM): the “NF-kB SEAP reporter activity” value with RAW-Dual [1] (agonist: LPS (TLR4) 0.1 ug/mL) was 0.946; with RAW-Dual [1] (setting [4]), 0.844; in the experiment with RAW-Dual [1] (setting [5]), 0.0858; in the experiment with RAW-Dual [1] (setting [6]) it was 0.202.

For the compound `O=C(Nc1ccc2[nH]nc(-c3ccc4[nH]ccc4c3)c2c1)c1c(Cl)cccc1Cl`, the “NF-kB SEAP reporter activity” value in the experiment with RAW-Dual [2] (setting [7]) was 0.55; with RAW-Dual [2] (setting [8]), 0.704.

As for `C=CC(=O)N1CCC(Oc2nc(Nc3ccc(N4CCC(N5CCN(C)CC5)CC4)cc3)c(C(N)=O)nc2CC)C1` (stereo not given) (library stock concentration (final ~1000-fold dilution): 10 mM), the “NF-kB SEAP reporter activity” value in the experiment on RAW-Dual [1] (agonist: LPS (TLR4) 0.1 ug/mL) worked out at 1.06; in the experiment with RAW-Dual [1] (setting [4]), 0.194; in the experiment on RAW-Dual [1] (setting [5]) it was 0.507; with RAW-Dual [1] (setting [6]) it was 0.542.

Consider `C=CC(=O)N1CCC(Oc2nc(Nc3ccc(N4CCC(N5CCN(C)CC5)CC4)cc3)c(C(N)=O)nc2CC)C1` (stereo not given), for which the “NF-kB SEAP reporter activity” value with RAW-Dual [2] (setting [7]) amounted to 0.967; with RAW-Dual [2] (setting [8]), 1.62.

For the compound `CC1OC(OC2C(=O)c3c(O)cc(O)cc3OC2c2ccc(O)cc2)C(O)C(O)C1O` (stereo not given) (library stock concentration (final ~1000-fold dilution): 10 mM), the “NF-kB SEAP reporter activity” value in the experiment with RAW-Dual [3] (agonist: LPS (TLR4) 0.1 ug/mL) came to 1.09 ± 0.015; in the experiment on RAW-Dual [3] (setting [4]), 0.9919 ± 0.0043; in the experiment on RAW-Dual [3] (setting [5]), 1.06 ± 0.064; with RAW-Dual [3] (setting [6]), 1.39 ± 0.41.

In the case of `CC1OC(OC2C(=O)c3c(O)cc(O)cc3OC2c2ccc(O)cc2)C(O)C(O)C1O` (stereo not given), the “NF-kB SEAP reporter activity” value with RAW-Dual [2] (setting [9]) came out at 1.03 ± 0.025; in the experiment with RAW-Dual [2] (setting [10]), 1.04 ± 0.041.

`O=C1NC(=O)C(c2cnc3ccccn23)=C1c1cn2c3c(cc(F)cc13)CN(C(=O)N1CCCCC1)CC2` (library stock concentration (final ~1000-fold dilution): 10 mM): the “NF-kB SEAP reporter activity” value in the experiment on RAW-Dual [3] (agonist: LPS (TLR4) 0.1 ug/mL) is 3.19; in the experiment on RAW-Dual [3] (setting [4]) it was 2.72; in the experiment on RAW-Dual [3] (setting [5]), 1.42; in the experiment with RAW-Dual [3] (setting [6]), 1.84.

`O=C1NC(=O)C(c2cnc3ccccn23)=C1c1cn2c3c(cc(F)cc13)CN(C(=O)N1CCCCC1)CC2`: the “NF-kB SEAP reporter activity” value in the experiment with RAW-Dual [2] (setting [9]) was 2.62; in the experiment with RAW-Dual [2] (setting [10]), 2.43.

Consider `CC(C(=O)Nc1ccc(Cl)cc1)C1CCC(c2ccnc3ccc(F)cc23)CC1` (stereo not given) (library stock concentration (final ~1000-fold dilution): 10 mM), for which the “NF-kB SEAP reporter activity” value with RAW-Dual [3] (agonist: LPS (TLR4) 0.1 ug/mL) stood at 0.974; in the experiment with RAW-Dual [3] (setting [4]), 1.05; in the experiment with RAW-Dual [3] (setting [5]), 0.52; in the experiment with RAW-Dual [3] (setting [6]), 0.738.

With `CC(C(=O)Nc1ccc(Cl)cc1)C1CCC(c2ccnc3ccc(F)cc23)CC1` (stereo not given), the “NF-kB SEAP reporter activity” value in the experiment on RAW-Dual [2] (setting [9]) amounted to 1.51; with RAW-Dual [2] (setting [10]), 1.55.

In the case of `COc1ccc(CNCc2cccc3ccccc23)cc1.Cl`, the “NF-kB SEAP reporter activity” value in the experiment on RAW-Dual [2] (setting [9]) was 1.34; with RAW-Dual [2] (setting [10]), 1.44.

Take `COc1ccc(CNCc2cccc3ccccc23)cc1.Cl` (library stock concentration (final ~1000-fold dilution): 10 mM): the “NF-kB SEAP reporter activity” value was 1.45 in the experiment on RAW-Dual [3] (agonist: LPS (TLR4) 0.1 ug/mL), 0.82 in the experiment on RAW-Dual [3] (setting [4]), 1.04 in the experiment with RAW-Dual [3] (setting [5]) and 1.06 with RAW-Dual [3] (setting [6]).

Turning to `COC1CC2CCC(C)C(O)(O2)C(=O)C(=O)N2CCCCC2C(=O)OC(C(C)CC2CCC(O)C(OC)C2)CC(=O)C(C)C=C(C)C(O)C(OC)C(=O)C(C)CC(C)C=CC=CC=C1C` (stereo not given), the “NF-kB SEAP reporter activity” value in the experiment with RAW-Dual [2] (setting [9]) turned out to be 1.44; in the experiment with RAW-Dual [2] (setting [10]), 1.5; in the experiment with RAW-Dual [2] (library stock concentration (final ~1000-fold dilution): .1 mM, cytotoxicity flag (confluency mask): not cytotoxic, agonist: Imiquimod (TLR7) […]), 1.35; with RAW-Dual [2] (library stock concentration (final ~1000-fold dilution): .1 mM, cytotoxicity flag (confluency mask): not cytotoxic, agonist: MPLA (TLR4) […]), 1.19.

As for `COC1CC2CCC(C)C(O)(O2)C(=O)C(=O)N2CCCCC2C(=O)OC(C(C)CC2CCC(O)C(OC)C2)CC(=O)C(C)C=C(C)C(O)C(OC)C(=O)C(C)CC(C)C=CC=CC=C1C` (stereo not given) (library stock concentration (final ~1000-fold dilution): .1 mM), the “NF-kB SEAP reporter activity” value in the experiment on RAW-Dual [3] (agonist: LPS (TLR4) 0.1 ug/mL) was 1.2; in the experiment on RAW-Dual [3] (setting [4]), 1.31; in the experiment on RAW-Dual [3] (setting [5]) it was 1.53; with RAW-Dual [3] (setting [6]) it was 1.44.

As to `COC1CC2CCC(C)C(O)(O2)C(=O)C(=O)N2CCCCC2C(=O)OC(C(C)CC2CCC(OC(=O)C(C)(CO)CO)C(OC)C2)CC(=O)C(C)C=C(C)C(O)C(OC)C(=O)C(C)CC(C)C=CC=CC=C1C` (stereo not given), the “NF-kB SEAP reporter activity” value in the experiment with RAW-Dual [2] (setting [9]) is 2.36; in the experiment with RAW-Dual [2] (setting [10]), 2.41.

With `COC1CC2CCC(C)C(O)(O2)C(=O)C(=O)N2CCCCC2C(=O)OC(C(C)CC2CCC(OCCO)C(OC)C2)CC(=O)C(C)C=C(C)C(O)C(OC)C(=O)C(C)CC(C)C=CC=CC=C1C` (stereo not given), the “NF-kB SEAP reporter activity” value with RAW-Dual [2] (setting [9]) is 1.77; with RAW-Dual [2] (setting [10]) it was 1.92.

On to `COC1CC2CCC(C)C(O)(O2)C(=O)C(=O)N2CCCCC2C(=O)OC(C(C)CC2CCC(O)C(OC)C2)CC(=O)C(C)C=C(C)C(O)C(OC)C(=O)C(C)CC(C)C=CC=CC=C1C` (stereo not given) (library stock concentration (final ~1000-fold dilution): 10 mM), for which the “NF-kB SEAP reporter activity” value was determined as 1.57 in the experiment on RAW-Dual [3] (agonist: LPS (TLR4) 0.1 ug/mL), 1.11 in the experiment with RAW-Dual [3] (setting [4]), 0.536 in the experiment on RAW-Dual [3] (setting [5]) and 0.77 with RAW-Dual [3] (setting [6]).

Turning to `COC1CC2CCC(C)C(O)(O2)C(=O)C(=O)N2CCCCC2C(=O)OC(C(C)CC2CCC(OCCO)C(OC)C2)CC(=O)C(C)C=C(C)C(O)C(OC)C(=O)C(C)CC(C)C=CC=CC=C1C` (stereo not given) (library stock concentration (final ~1000-fold dilution): 10 mM), the “NF-kB SEAP reporter activity” value in the experiment on RAW-Dual [3] (agonist: LPS (TLR4) 0.1 ug/mL) is 1.83; in the experiment with RAW-Dual [3] (setting [4]), 1.7; with RAW-Dual [3] (setting [5]) it was 0.629; in the experiment on RAW-Dual [3] (setting [6]), 0.915.

As to `COC1CC2CCC(C)C(O)(O2)C(=O)C(=O)N2CCCCC2C(=O)OC(C(C)CC2CCC(OC(=O)C(C)(CO)CO)C(OC)C2)CC(=O)C(C)C=C(C)C(O)C(OC)C(=O)C(C)CC(C)C=CC=CC=C1C` (stereo not given) (library stock concentration (final ~1000-fold dilution): 10 mM), the “NF-kB SEAP reporter activity” value in the experiment with RAW-Dual [3] (agonist: LPS (TLR4) 0.1 ug/mL) came to 3.85; in the experiment with RAW-Dual [3] (setting [4]), 3.11; in the experiment with RAW-Dual [3] (setting [5]) it was 1.33; in the experiment with RAW-Dual [3] (setting [6]), 2.09.
